Each structure is given as a SMILES string. Several values for one entry are separate records, joined by “and”; a condition that tells them apart may be missing. Identical values can stand only once. Out of some 75,000 compounds screened, about 5,700 (7.6%) were called active. Not shown: some 7% with an inconclusive outcome. No cut-off for these calls is given here. This excerpt belongs to a sample that is enriched for actives.

This test has as its target T1, 3-hydroxyacyl-CoA dehydrogenase type-2 (Homo sapiens) (UniProt Q99714).
T1 sequence (whole entry): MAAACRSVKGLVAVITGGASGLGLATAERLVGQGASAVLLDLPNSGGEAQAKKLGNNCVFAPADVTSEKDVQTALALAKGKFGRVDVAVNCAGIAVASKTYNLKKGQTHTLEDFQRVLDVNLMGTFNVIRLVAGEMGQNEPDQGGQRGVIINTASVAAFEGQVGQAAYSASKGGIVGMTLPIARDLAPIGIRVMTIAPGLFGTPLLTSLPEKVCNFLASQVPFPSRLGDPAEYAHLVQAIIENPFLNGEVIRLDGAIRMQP
The experiment in a line: qHTS Assay for Inhibitors of HSD17B4, hydroxysteroid (17-beta) dehydrogenase 4. It counts as functional. Background: Quantitative high-throughput screening tests each substance at several concentrations.
`O=C(O)c1cc(-c2ccc(F)cc2F)ccc1O`: the Potency was 31.6 µM (active) and 12.6 µM (active).
Take `Cc1c(OCC(=O)OC(C)C)ccc2c3c(c(=O)oc12)CCC3`: the Potency entry is “inactive”.

Source of the values: ChEMBL document CHEMBL1201862, “PubChem BioAssay data set” (2004).
